# Sampled rows, rich in hits. Any-hit rate of the full collection: about 1.8%.
# MEX-5 binding: C. elegans MEX-5 TCR-2 RNA binding activity | activity score (negative = inhibition of binding), % at 10 µM | AID 1832 | Q9XUB2 | MEX-5/FITC-TCR2 RNA binding, fluorescence polarization; hits give low values | 0.38% of 300,000 active;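 active = inhibition past about -25% in most replicates, and total fluorescence under double the plate's negative control median, limit read from the data; inconclusive = replicates evenly split on the limit, or fluorescence at least double controls; inactive = too little inhibition in most replicates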;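 note: 0% = DMSO and -100% = 5 µM competing unlabeled TCR2 RNA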
# Target sequence (Q9XUB2 whole entry, looked up): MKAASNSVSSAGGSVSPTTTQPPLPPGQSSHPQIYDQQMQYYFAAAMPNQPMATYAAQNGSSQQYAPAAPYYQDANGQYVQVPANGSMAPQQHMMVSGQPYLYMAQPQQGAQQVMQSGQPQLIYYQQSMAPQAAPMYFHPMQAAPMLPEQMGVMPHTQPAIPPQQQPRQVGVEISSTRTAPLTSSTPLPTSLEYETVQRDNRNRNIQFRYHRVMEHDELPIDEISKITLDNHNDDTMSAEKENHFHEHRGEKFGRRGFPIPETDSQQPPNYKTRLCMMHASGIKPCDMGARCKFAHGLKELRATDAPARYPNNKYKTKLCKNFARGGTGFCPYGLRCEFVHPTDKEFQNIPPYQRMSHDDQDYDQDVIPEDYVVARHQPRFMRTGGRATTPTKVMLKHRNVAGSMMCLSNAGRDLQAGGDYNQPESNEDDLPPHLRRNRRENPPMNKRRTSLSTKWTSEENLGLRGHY
# PABP polyA inh: PABP-poly(A) binding inhibition; PABP-poly(A) RNA binding, fluorescence polarization; P11940; 1% of 290,000 active; calls only at 35 µM; AID 2014;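 note: calls also rest on retests at 20 µM and on dose response follow-up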
# PABP1 MLLE inh: blocks PAM2 peptide binding to the PABP1 MLLE domain; P11940; inhibition, % at 20 µM; 0.36% of 360,000 active; GST-MLLE / FITC-PAM2 fluorescence polarization; in the data active = inhibition above about 35%, passing the limit was not always enough;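 note: plate controls were DMSO wells with GST-MLLE for no effect and wells lacking GST-MLLE protein for full effect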
# EBV gp42 inh: inhibitors of Epstein-Barr virus glycoprotein 42; Fluorescence polarization binding assay, mP read-out; 0.42% of 220,000 active; Q1HVG2; inhibition, % (tested at 21.74 µM); in the data active = inhibition above about 50%
# eIF4H inh: inhibitors of RNA binding by human eIF4H; Q15056; eIF4H fluorescence polarization binding assay; inhibition, % at 35 µM; 0.94% of 290,000 active; AID 2012;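 note: calls also rest on retests at 20 µM and on dose response follow-up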
# The depositor's hits bear a star; i = inactive; ? = inconclusive; . = no result given; + = active, no number. Unless noted, the rule behind the calls is not given here.
SMILES,MEX-5 binding,PABP polyA inh,PABP1 MLLE inh,EBV gp42 inh,eIF4H inh
COc1ccc(CCn2c(=N)c(S(=O)(=O)c3ccc(C)cc3)cc3c(=O)n4ccccc4nc32)cc1,?,+,79.3,.,?
CSc1ccc(Cn2c(C)c(C(=O)NCc3cccs3)sc2=O)cc1,.,.,15.4,.,.
C[n+]1ccccc1/C=C/c1ccc2ncccc2c1,-4.5,+,-100.5,.,10.0
O=[N+]([O-])c1cc2ccccc2c(O)c1O,.,.,40.9*,.,.
O=C1CC(=O)c2c1cccc2[N+](=O)[O-],.,+,.,-1.8,65.1*
COc1cccc(CN2CCC2(C)C(=O)Nc2ccc(C)c(O)c2)c1F (stereo not drawn),.,.,-7.3,.,.
CCOC(=O)c1sc(N)c(C#N)c1CSc1nc2ccc(C)cc2[nH]1,-1.3,i,-119.7,-13.1,-10.1
COc1ccc(CNC(=O)CN(Cc2ccc(C)cc2)C(=O)c2csnn2)cc1,0.0,i,44.0*,.,-0.8
O=C(Nc1ccc2c(c1)OCO2)c1csc([C@H]2C[C@H](O)[C@@H](CO)O2)n1,.,.,-10.0,.,.
COc1ccc(-c2cc(=O)c3ccc(O)cc3o2)cc1,.,.,23.0,.,.
Cc1ccc(NC2OC(CO)C(O)C2O)cc1[N+](=O)[O-] (stereo not drawn),0.7,i,10.1,1.6,-0.8
Cc1ccc(S(=O)(=O)N2C[C@H]3C(=O)C[C@@H](c4ccccc4C)N(S(=O)(=O)c4ccc(C)cc4)[C@H]3C[C@H]2c2ccccc2)cc1,.,.,3.5,.,.
Fc1ccccc1C(c1nnnn1C1CCCC1)N1CCN(Cc2ccccc2)CC1 (stereo not drawn),-1.3,i,5.7,85.0*,-4.9
Cc1ccc2cc3c(N)c(C(=O)Nc4c(C)[nH]c(=O)[nH]c4=O)sc3nc2c1,-8.2,+,-1.1,47.6,5.2
CCOC(=O)c1sc(N)c(C#N)c1COC(=O)CNC(=O)c1ccccc1,4.5,+,-104.0,-77.2,132.7
N#Cc1ccc(-c2csc(NC3=NCCCCC3)n2)cc1,1.1,i,12.6,-7.9,5.1
c1ccc(-c2nnc(-c3ccccn3)c(-c3ccccn3)n2)nc1,-7.2,i,3.4,-1.5,2.8
O=C(Nc1ccc2c(c1)nc1n2CCN(C2CCCCC2)C1)NC1CCCCC1,-7.7,i,.,83.4*,1.0
CCC(=O)N1CCC(C)(C(=O)NCc2ccc(F)cc2)C1 (stereo not drawn),.,.,-4.4,.,.
O=Cc1c(Cl)[nH]c(=O)n1-c1ccccc1,.,+,5.2,1.4,4.0
CN(C)S(=O)(=O)c1ccc(NC(=O)Cn2nc(-c3ccc4c(c3)OCCO4)ccc2=O)cc1,.,.,-2.1,.,.
O=C(COc1ccc(Cl)cc1Cl)Nn1c(=S)[nH]c2ncccc2c1=O,0.5,i,46.3*,-14.4,-7.2
Cc1c(NC(=S)NC(=O)c2ccc(COc3ccccc3)cc2)cccc1C(=O)O,0.2,i,39.4*,.,7.8
Cc1ccc(NC(=O)CCl)c(C)c1,0.0,i,5.5,-10.3,-13.6
C=CCn1c(SCC(=O)c2ccc(CNC(C)=O)o2)nc2scc(C3CC3)c2c1=O,3.0,i,-47.2,1.4,77.2*
SMILES,MEX-5 binding,PABP polyA inh,PABP1 MLLE inh,EBV gp42 inh,eIF4H inh
COc1ccc(Br)cc1C1NC(=O)c2c(sc3c2CCN(C)C3)N1 (stereo not drawn),.,+,-32.8,.,99.6*
CC(C)NC(=O)c1cc(C2CCCCN2C(=O)c2cc(C(C)(C)C)nn2C)on1 (stereo not drawn),.,.,13.0,.,.
O=C(NC(=S)Nc1ccc(N2CCOCC2)cc1)c1ccccc1,0.7,i,19.7,-4.8,2.4
COc1ccc(C)cc1NCc1cc(=O)oc2cc(-c3ccccc3)c(O)cc12,3.7,i,-2.4,1.3,0.2
CCOCCCNC(=O)CCC(=O)NNc1nc2ccccc2c2nc(C)nn12,-39.0*,i,9.7,-25.7,-4.2
CC(NC(=O)OCc1ccccc1)C(=O)NCC(=O)NC(Cc1ccc(OC(C)(C)C)cc1)C(=O)OC(C)(C)C (stereo not drawn),-0.9,i,-2.6,-4.7,-12.3
Cn1c(=O)c2cc(NC(=O)NCc3ccc(Cl)cc3Cl)ccc2n1Cc1ccccc1,.,.,-14.0,.,.
Cc1ccccc1NC(=O)Cc1nc(COC(=O)CCc2ccccc2)cs1,.,.,0.7,.,.
CC(=O)N1C(=O)/C(=C2\SC(=S)N(c3c(C)n(C)n(-c4ccccc4)c3=O)C2=O)c2ccccc21,0.0,i,47.4*,1.5,-3.1
Cc1ccc(C(=O)Nc2nc(C)c(C(=O)N(C)C)s2)o1,0.0,i,-7.2,.,-8.1
CCOC(=O)C1CCCN(C(=O)c2ccc(F)c(C)c2)CC1 (stereo not drawn),.,.,3.5,.,.
Cc1ccc(C(=O)NCC(=O)Nc2cccc(C(F)(F)F)c2)cc1,0.8,i,-11.3,0.6,+
O=C(CSc1nnc(C2COc3ccccc3O2)o1)N1CCCC1 (stereo not drawn),-0.2,i,39.2*,-7.2,6.2
CCCOc1ccc(N)cc1N,-8.2,+,11.3,41.6,78.7*
O=C(N/N=C\c1ccc(-c2ccc([N+](=O)[O-])cc2)o1)c1ccc2c(c1)OCO2,-9.6,i,-2.3,13.6,-0.4
COC(=O)c1cc(C(=O)OC)cc(-n2c(C)cc(C(=O)CC#N)c2C)c1,-1.1,+,-2.9,-21.5,59.2*
O=C(Nc1cccc(Cl)c1)c1cc(N=Nc2ccc([N+](=O)[O-])cc2Cl)ccc1O,0.2,+,-4.8,79.0*,80.6
COc1ccc(OC)c(NC(=O)c2ccc(-n3cccn3)nc2)c1,-2.2,+,-5.2,-19.6,105.5*
O=C(NCc1ccccc1)/C(=C\c1ccc(F)cc1)NC(=O)c1ccco1,.,.,15.1,.,.
Cc1ccc([N+](=O)[O-])cc1S(=O)(=O)Nc1ccc(O)c(Sc2ncn[nH]2)c1,-40.1*,i,41.1*,.,1.6
Cc1ccc2nc3sc(C(=O)Nc4c(C)[nH]c(=O)[nH]c4=O)c(N)c3cc2c1,-3.8,i,-1.4,11.9,14.4
O=C1CC(c2ccco2)CC(O)=C1C=NCCN1CCNCC1 (stereo not drawn),-2.1,+,-2.0,4.6,95.3*
CC1S/C(=N/N=C/c2ccco2)NC1=O (stereo not drawn),-1.2,i,1.6,-25.9,2.4
N#CCCn1cc(/C=N/NC(N)=S)c(-c2ccc(-c3ccccc3)cc2)n1,2.2,i,-35.0,-16.0,1.9*
CC1=CC(=O)C(Sc2ccc(C)cc2)=CC1=O,.,.,35.3*,.,.
C=CCn1c(SCC(=O)NC2CCS(=O)(=O)C2)nc2scc(C3CC3)c2c1=O (stereo not drawn),0.5,i,-24.6,-13.1,-5.2
CN(C)Cc1ccccc1-c1cccc2nccn12,.,.,25.7,.,.
C/C(=N/OC(=O)c1c(-c2ccccc2Cl)noc1C)c1cnccn1,2.6,i,3.4,-3.9,0.3
CN(C)S(=O)(=O)c1ccc(Cl)c(NC(=O)COC(=O)/C=C/c2ccco2)c1,0.4,+,-28.1,-7.8,10.3
Cc1n[nH]c(=O)nc1N/N=C/c1ccc(O)c([N+](=O)[O-])c1,-27.6*,i,16.8,-15.8,-3.6

# Source: PubChem (several laboratories)
